What follows are sequences tested against Tll (Drosophila melanogaster, UniProt P18102 21-118) (assay: FP; 33 mM phosphate pH 7.0, 90 mM NaCl, 0.01% Tween 20, 0.1 mM DTT, 0.5% agarose; room temperature). Details: tags: N-GST (pGEX-6P-1, kept); dsDNA, one strand shown.
Chain of Tll (P18102 21-118): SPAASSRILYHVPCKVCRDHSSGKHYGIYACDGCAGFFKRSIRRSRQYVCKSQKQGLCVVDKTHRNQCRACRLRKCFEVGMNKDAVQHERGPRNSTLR

Sequence	binding signal	Kd
AAGAAGTCAAAT	1.73 Kd / Kd of best base at the position	
AAAAATTCAAAT	71.4 Kd / Kd of best base at the position	
AAACAGTCAAAT	11.1 Kd / Kd of best base at the position	
AAAAAGTAAAAT	18.6 Kd / Kd of best base at the position	
AAAAAGTGAAAT	71.7 Kd / Kd of best base at the position	
AAAAAGTCTAAT	13.1 Kd / Kd of best base at the position	
ATAAAGTCAAAT	2.33 Kd / Kd of best base at the position	
AAAAAGCCAAAT	7.08 Kd / Kd of best base at the position	
AAAAAGTCAACT	2.61 Kd / Kd of best base at the position	
AAAAAGTTAAAT	2.32 Kd / Kd of best base at the position	
CAAAAGTCAAAT	2.71 Kd / Kd of best base at the position	
AAAAAGTCCAAT	14.4 Kd / Kd of best base at the position	
AAAAGGTCAAAT	6.02 Kd / Kd of best base at the position	
GAAAAGTCAAAT	1.71 Kd / Kd of best base at the position	
AACAAGTCAAAT	3.38 Kd / Kd of best base at the position	
AAAAAGTCAATT	1.96 Kd / Kd of best base at the position	
AAAACGTCAAAT	8.65 Kd / Kd of best base at the position	
AAAAAGTCAAGT	3.05 Kd / Kd of best base at the position	
AAAAAGTCACAT	1.72 Kd / Kd of best base at the position	

Sequence	binding signal	Kd
AGAAAGTCAAAT	2.99 Kd / Kd of best base at the position	
AAAAAGTCAAAG	2.05 Kd / Kd of best base at the position	
AAAATGTCAAAT	15 Kd / Kd of best base at the position	
AATAAGTCAAAT	2.37 Kd / Kd of best base at the position	
AAAAAATCAAAT	10.1 Kd / Kd of best base at the position	
AAAAAGTCAAAT		~4.1 nM
AAAAAGGCAAAT	7.78 Kd / Kd of best base at the position	
AAAAAGTCAAAA	1.57 Kd / Kd of best base at the position	
AAAAAGTCATAT	3.23 Kd / Kd of best base at the position	
AAATAGTCAAAT	12.4 Kd / Kd of best base at the position	
AAAGAGTCAAAT	3.96 Kd / Kd of best base at the position	
AAAAAGTCGAAT	5.21 Kd / Kd of best base at the position	
AAAAAGTCAGAT	4.13 Kd / Kd of best base at the position	
AAAAAGACAAAT	36.4 Kd / Kd of best base at the position	
AAAAAGTCAAAC	1.05 Kd / Kd of best base at the position	
ACAAAGTCAAAT	3.41 Kd / Kd of best base at the position	
AAAAACTCAAAT	57.7 Kd / Kd of best base at the position	
TAAAAGTCAAAT	2.03 Kd / Kd of best base at the position	

— paper PMC5913336, “True equilibrium measurement of transcription factor-DNA binding affinities using automated polarization microscopy”
